Bioassay records deposited in PubChem by National Center for Advancing Translational Sciences (NCATS).
Compounds with a hit are over-represented: about 0.95% of the library has one in this group of screens.
LmPK inhibitor = qHTS Assay for Inhibitors of Leishmania Mexicana Pyruvate Kinase (LmPK). purified LmPK, Kinase-Glo ATP luminescence, 1 h. Potency, µM (top dose mostly 57.5 µM), actives largely listed as inhibitors. 290,000 compounds, 0.37% hits. AID 1721, 2009
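qHTS format; LmPK 0.1 nM; substrates PEP 0.5 mM and ADP 0.1 mM. One-hour room-temperature incubation, then coupled luciferase luminescence; 0.5 nM enzyme wells mark activation.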
RE007 growth inh = qHTS Assay for Inhibitors of the HIV-1 protein Vpr. Potency, µM (doses to about 92.2 µM), hits mostly inhibitors. S. pombe RE007 Vpr strain, BacTiter-Glo ATP luminescence, 24 h. AID 651644, 2012. 360,000 compounds, 0.21% hits; active = well fitted falling curve with a large enough effect; inconclusive = small, poorly fitted or top-dose-only effect; inactive = no such curve, though single readings can be large or run the other way; note: nearly all actives have a fitted effect of over 50% in size
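Fission yeast RE007 carrying one integrated HIV-1 vpr copy, seeded at OD 0.01 in PMG+AL medium with 23 nL pinned compound. Grown 24 h at 30 degrees; viability read by BacTiter-Glo luminescence after 5 min.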
Tb PYK inh = qHTS of Trypanosoma Brucei Inhibitors. pyruvate kinase (Trypanosoma brucei), Q57TT1. TbPYK enzyme, Kinase-Glo Plus ATP luminescence, 45 min. AID 624173, 2012. 410,000 compounds, 0.12% hits. Potency, µM (titrated, usually from 76.8 µM), actives largely listed as inhibitors; note: nearly all actives have a fitted effect of over 50% in size
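Glycolytic pyruvate kinase of T. brucei was incubated with substrate, test compound and 130 uM ADP for 45 minutes at room temperature. Luminescent Kinase-Glo Plus signal was measured after 10 minutes.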
Giardia FBPA inh-1 = qHTS Assay for Inhibitors of Fructose-1,6-bisphosphate Aldolase from Giardia Lamblia; AID 2451, 2010; A8B2U2; Potency, µM (highest dose often 59.6 µM), actives largely listed as inhibitors; 290,000 compounds, 0.71% hits; purified Giardia FBPA; note: nearly all actives have a fitted effect of over 55% in size
Target sequence (A8B2U2 whole entry, looked up): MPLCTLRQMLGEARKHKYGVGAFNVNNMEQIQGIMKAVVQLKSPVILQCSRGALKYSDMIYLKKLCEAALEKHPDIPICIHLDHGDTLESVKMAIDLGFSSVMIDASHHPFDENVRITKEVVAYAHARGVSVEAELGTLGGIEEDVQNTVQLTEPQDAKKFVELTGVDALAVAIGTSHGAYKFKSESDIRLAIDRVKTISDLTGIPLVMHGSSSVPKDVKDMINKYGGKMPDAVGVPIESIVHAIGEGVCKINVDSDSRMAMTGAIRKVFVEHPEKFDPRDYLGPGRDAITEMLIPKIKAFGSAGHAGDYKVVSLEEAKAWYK
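Giardia FBPA (40 nM reagent) was preincubated 10 min at RT with compound (up to 57.5 uM final), then substrate plus GAPDH/TPI/NAD/arsenate coupling system with diaphorase/resazurin was added; resorufin fluorescence (525/598 nm) was read after 20 min.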
Giardia growth = qHTS Assay for Inhibitors of Fructose-1,6-bisphosphate Aldolase from Giardia Lamblia: Giardia lamblia growth inhibition; shares compounds with Giardia FBPA inh-1; Giardia lamblia trophozoite growth inhibition; Potency, µM (doses to about 57.5 µM), actives largely listed as inhibitors; 1,500 compounds, 5% hits;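 note: trophozoites exposed to compound for 48 h at 37 °C; nearly all actives have a fitted effect of over 70% in size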
Mammalian tox = qHTS Assay for Inhibitors of Fructose-1,6-bisphosphate Aldolase from Giardia Lamblia: Mammalian cellular toxicity. shares compounds with Giardia FBPA inh-1. mammalian cell viability counter-screen, qHTS. Potency, µM (series often up to 57.5 µM), actives largely listed as inhibitors. 1,500 compounds, 4% hits. AID 2786, 2010;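 note: Chinese hamster ovary cells used as mammalian cytotoxicity surrogate; viability measured as cellular ATP by luminescence; compound exposure lasted 48 h before reading; nearly all actives have a fitted effect of over 60% in size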
Giardia FBPA inh-2 = qHTS Assay for Inhibitors of Fructose-1,6-bisphosphate Aldolase from Giardia Lamblia: Primary screen confirmation; shares compounds with Giardia FBPA inh-1; purified Giardia aldolase enzyme activity, qHTS; Potency, µM (series often up to 57.5 µM), hits mostly inhibitors; 1,500 compounds, 5% hits; AID 2787, 2010; note: nearly all actives have a fitted effect of over 45% in size
Rabbit aldolase = qHTS Assay for Inhibitors of Fructose-1,6-bisphosphate Aldolase from Giardia Lamblia: Rabbit FBPA Selectivity; shares compounds with Giardia FBPA inh-1; Rabbit muscle FBPA enzyme inhibition, selectivity counter-screen; Potency, µM (top dose mostly 57.5 µM), most hits filed as inhibitors; 1,500 compounds, 4% hits; AID 2794, 2010; note: nearly all actives have a fitted effect of over 60% in size
GAPDH coupling = qHTS Assay for Inhibitors of Fructose-1,6-bisphosphate Aldolase from Giardia Lamblia: Coupling assay counterscreen confirmation | shares compounds with Giardia FBPA inh-1 | GAPDH coupling enzyme counterscreen, biochemical, qHTS | Potency, µM (highest dose often 57.5 µM), hits mostly inhibitors | 1,500 compounds, 6% hits; note: nearly all actives have a fitted effect of over 55% in size
Of the large screens only hits and unclear results are named; the others gave an inactive call (follow-up assays come after a bar, where shown); ! = a repeat was not active; [ ] = another dose, or the depositor's remark. Unless noted, calls come from the whole dose curve; as a rule, active = well fitted curve in the direction sought with a large enough effect; inconclusive = small, poorly fitted or top-dose-only effect, or another doubt; inactive = no such curve, though single readings can be large; an effect the other way counts as inactive or inconclusive.

c1ccc(-c2ccccc2OCCOCCN2CCNCC2)cc1	Giardia FBPA inh-1 19.9µM | Giardia growth inconclusive | Mammalian tox inactive | Giardia FBPA inh-2 inactive | Rabbit aldolase inactive | GAPDH coupling inactive
Fc1ccccc1CN1CCN(c2ncccn2)CC1	Giardia FBPA inh-1 25.1µM | Giardia growth inactive | Mammalian tox inactive | Giardia FBPA inh-2 inactive | Rabbit aldolase inactive | GAPDH coupling inactive
NC(=S)NN=C1C2CC3CC(C2)CC1C3	Giardia FBPA inh-1 18µM | Giardia growth inactive | Mammalian tox inactive | Giardia FBPA inh-2 inactive | Rabbit aldolase inactive | GAPDH coupling inactive
COc1ccc2nc(S(=O)Cc3ncc(C)c(OC)c3C)[nH]c2c1 (stereo unspecified)	Giardia FBPA inh-1 16µM! | Giardia growth inconclusive | Mammalian tox inactive | Giardia FBPA inh-2 inactive | Rabbit aldolase inactive | GAPDH coupling inactive
CCc1nnc(N/N=C/c2ccc(O)c(OC)c2)n1N	Giardia FBPA inh-1 20µM | Giardia growth inactive[10.4 µM] | Mammalian tox inactive | Giardia FBPA inh-2 inconclusive | Rabbit aldolase inconclusive | GAPDH coupling inactive
Cc1cccc(C)c1OCC(=O)OC/C(O)=C(\C#N)c1nc2ccccc2[nH]1	none
COC(=O)[C@@]1(Cc2ccccc2)[C@H]2c3cc(C(=O)N4CCCC4)[nH]c3C[C@H]2CN1C(=O)c1ccccc1	none (no result: LmPK inhibitor, RE007 growth inh, Tb PYK inh)
Cc1ccc(C(=O)N2CCCCC2CCN2CCCCC2)cc1 (stereo unspecified)	none (no result: LmPK inhibitor, RE007 growth inh, Giardia FBPA inh-1)
COC(=O)CC1C(=O)NCCN1C(=S)NC(=O)c1sc2ccccc2c1Cl (stereo unspecified)	Giardia FBPA inh-1 16µM | Giardia growth inactive | Mammalian tox inactive | Giardia FBPA inh-2 inactive | Rabbit aldolase inactive | GAPDH coupling inactive
COc1ccc(-c2nc3cnc(N(C)C)nc3n(C[C@H]3CCCO3)c2=O)cc1	none (no result: LmPK inhibitor, RE007 growth inh, Tb PYK inh)
CN(C)c1ccc(CNC(=O)[C@@]2(C)C=C[C@@H](Cc3ccccc3)N2C)cc1	none (no result: LmPK inhibitor, RE007 growth inh, Tb PYK inh)
COc1ccc(Br)cc1CNC(=O)CCc1cn(Cc2ccc(C)cc2)c2ccccc12	none (no result: LmPK inhibitor, RE007 growth inh, Giardia FBPA inh-1)
COc1ccc(S(=O)(=O)Nc2cc(OC)cc3cccnc23)cc1	none (no result: LmPK inhibitor, RE007 growth inh, Tb PYK inh)
CC(C)C(=O)OC/C(O)=C(\C#N)c1nc2ccccc2[nH]1	Giardia FBPA inh-1 19.9µM | Giardia growth inactive[10.4 µM] | Mammalian tox inactive | Giardia FBPA inh-2 inactive | Rabbit aldolase inactive | GAPDH coupling inactive
O=C(c1ccco1)N1CCC2(CC1)CN(C(c1ccccc1)c1ccccc1)C2	none (no result: LmPK inhibitor, RE007 growth inh)
Cc1ccc(CNC(=O)CSc2nc3ccccc3[nH]2)cc1	Giardia FBPA inh-1 12.6µM | Giardia growth inactive | Mammalian tox inactive | Giardia FBPA inh-2 inactive | Rabbit aldolase inactive | GAPDH coupling inactive
Cc1c(N2C(=O)/C(=C/c3ccccc3)SC2=S)c(=O)n(-c2ccccc2)n1C	none
CCc1nnc(N/N=C/c2cccs2)n1N	Giardia FBPA inh-1 5µM | Giardia growth inconclusive | Mammalian tox inconclusive | Giardia FBPA inh-2 12.6µM | Rabbit aldolase 12.6µM | GAPDH coupling 12.6µM
COC(=O)c1ccc(CNC(=O)CSc2nc3ccccc3[nH]2)cc1	none
C=CCOc1ccc2c(=O)n(C)c3ccccc3c2c1	none (no result: LmPK inhibitor, RE007 growth inh, Tb PYK inh)
